# Source: PubChem BioAssay (NCATS)
# Records with an inconclusive call do not appear. Values without a mark were called inactive. The source made the active and inactive calls. Calls follow the shape of the dose curve; as a rule, active = well fitted inhibition curve with a large enough effect; inconclusive = small, poorly fitted or top-dose-only effect; inactive = flat fitted curve, though single readings scatter.
# Target: Voltage-gated inwardly rectifying potassium channel KCNH2 (Homo sapiens) (UniProt Q12809)
# Sequence (Q12809 whole entry, looked up): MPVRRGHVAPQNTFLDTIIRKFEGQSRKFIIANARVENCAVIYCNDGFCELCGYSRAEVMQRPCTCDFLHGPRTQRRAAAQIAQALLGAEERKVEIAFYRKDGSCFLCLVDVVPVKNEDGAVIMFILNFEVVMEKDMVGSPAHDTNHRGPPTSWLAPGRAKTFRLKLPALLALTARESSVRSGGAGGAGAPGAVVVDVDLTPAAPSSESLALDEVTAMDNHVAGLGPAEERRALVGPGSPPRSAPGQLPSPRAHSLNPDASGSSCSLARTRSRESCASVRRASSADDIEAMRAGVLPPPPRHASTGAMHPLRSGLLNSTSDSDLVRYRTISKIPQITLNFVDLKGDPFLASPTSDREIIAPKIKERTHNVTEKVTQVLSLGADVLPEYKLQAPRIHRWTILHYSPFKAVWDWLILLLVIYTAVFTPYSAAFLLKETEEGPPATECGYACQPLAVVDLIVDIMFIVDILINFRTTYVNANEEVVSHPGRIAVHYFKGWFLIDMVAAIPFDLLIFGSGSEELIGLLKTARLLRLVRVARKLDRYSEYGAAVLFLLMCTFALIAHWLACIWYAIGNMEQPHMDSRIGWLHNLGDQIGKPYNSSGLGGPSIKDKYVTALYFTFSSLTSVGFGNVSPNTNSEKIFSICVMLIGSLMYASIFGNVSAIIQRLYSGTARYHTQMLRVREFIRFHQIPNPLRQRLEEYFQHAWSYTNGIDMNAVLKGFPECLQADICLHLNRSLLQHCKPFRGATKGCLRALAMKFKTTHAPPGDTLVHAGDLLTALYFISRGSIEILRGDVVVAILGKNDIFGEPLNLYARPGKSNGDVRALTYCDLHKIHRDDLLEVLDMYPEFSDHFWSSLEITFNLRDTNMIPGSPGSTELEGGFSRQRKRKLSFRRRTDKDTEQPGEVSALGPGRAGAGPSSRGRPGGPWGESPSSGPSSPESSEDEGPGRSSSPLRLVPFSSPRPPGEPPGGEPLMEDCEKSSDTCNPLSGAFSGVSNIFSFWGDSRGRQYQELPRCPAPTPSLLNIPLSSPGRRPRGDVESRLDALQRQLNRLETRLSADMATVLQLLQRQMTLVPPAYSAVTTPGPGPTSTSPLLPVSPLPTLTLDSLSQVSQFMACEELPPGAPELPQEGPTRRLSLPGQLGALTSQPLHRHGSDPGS
# Assay: qHTS Assay for Small Molecule Inhibitors of the Human hERG Channel Activity (AID 588834);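 also: lower thallium flux fluorescence means stronger hERG block; nearly all actives have a fitted effect of over 50% in size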; also: potency is read from the fitted curve at half-maximal effect; as to activity change, negative = inhibition: top concentration of the series differs between compounds; % is scaled to controls: 0 for no effect and ±100 for the full control effect
# Conditions: U2OS BacMam hERG, FluxOR thallium flux fluorescence; series mostly up to 46.1 µM; activity change, negative = inhibition: at the top concentration
# How it was run: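 Blockade is seen as reduced FluxOR thallium-flux fluorescence in U2OS cells expressing hERG from a BacMam construct, in Opti-MEM with 2% FCS. Concentration-response data fitted to the Hill equation for AC50.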
SMILES,"activity change, negative = inhibition",Potency
CCCC(=O)Nc1ccc(OCC(O)CNC(C)C)c(C(C)=O)c1 (stereo unspecified),-7.96% [at 20.6 µM],–
C[C@]12CC[C@H]3[C@@H](CCC4=CC(=O)CC[C@@]43C)[C@@H]1CC[C@@H]2C(=O)CO,-0.156% [at 20.6 µM],–
CC1(C)O[C@@H]2[C@@H](CO[C@@]3(COS(N)(=O)=O)OC(C)(C)O[C@@H]23)O1,-13.9%,–
CC1=C(C(=O)OC(C)C)C(c2cccc([N+](=O)[O-])c2)C(C(=O)OC2CN(C(c3ccccc3)c3ccccc3)C2)=C(N)N1 (stereo unspecified),-27.2%,–
N[C@H](Cc1c[nH]c2ccccc12)C(=O)O,-23.2%,–
CCCCCCCCCCOCC(O)CN (stereo unspecified),–,25.1 µM (active)
CC(=O)OCC(=O)[C@@]12N=C(C)O[C@@H]1C[C@H]1[C@@H]3CCC4=CC(=O)C=C[C@]4(C)[C@H]3[C@@H](O)C[C@@]12C,20.1%,–
O=c1[nH]c(=O)n([C@H]2C[C@H](O)[C@@H](CO)O2)cc1C(F)(F)F,6%,–
CC(=O)OCC(=O)[C@@]12OC(C)(C)O[C@@H]1C[C@H]1[C@@H]3C[C@H](F)C4=CC(=O)C=C[C@]4(C)[C@@]3(F)[C@@H](O)C[C@@]12C,-4.35% [at 20.6 µM],–
Nc1nc2ncc(CNc3ccc(C(=O)N[C@@H](CCC(=O)O)C(=O)O)cc3)nc2c(=O)[nH]1,24.3%,–
CC(=O)OCC(=O)[C@@]1(O)[C@H](C)C[C@H]2[C@@H]3CCC4=CC(=O)C=C[C@]4(C)[C@@]3(F)[C@@H](O)C[C@@]21C,-5.59% [at 20.6 µM],–
OC[C@@H](O)[C@@H](O[C@@H]1O[C@H](CO)[C@H](O)[C@H](O)[C@H]1O)[C@H](O)[C@@H](O)CO,4.93%,–
CC(Cc1ccccc1)(NC(=O)CN)c1ccccc1 (stereo unspecified),19.6%,–
COc1cc2c(cc1OC)[C@@H]1CC(=O)[C@@H](CC(C)C)CN1CC2,-10.7%,–
CC[C@@H](CO)NCCN[C@@H](CC)CO,22.1% [at 20.6 µM],–
Cc1cc(N)c2cc(NC(=O)Nc3ccc4nc(C)cc(N)c4c3)ccc2n1,23.9%,–
CC1(C)O[C@@H]2C[C@H]3[C@@H]4CCC5=CC(=O)CC[C@]5(C)[C@@]4(F)[C@@H](O)C[C@]3(C)[C@]2(C(=O)CCl)O1,0.0479% [at 20.6 µM],–
CCOC(=O)OC(C)OC1=C(C(=O)Nc2ccccn2)N(C)S(=O)(=O)c2ccccc21 (stereo unspecified),-6.43%,–
N[C@@H](CCC(=O)N[C@@H](CS)C(=O)NCC(=O)O)C(=O)O,-1.99%,–
CN(C)CC/C=C1/c2ccccc2COc2ccc(CC(=O)O)cc21,-2.31%,–

SMILES,"activity change, negative = inhibition",Potency
C=C(CC)C(=O)c1ccc(OCC(=O)O)c(Cl)c1Cl,0.538% [at 92.2 µM],–
OC[C@H]1O[C@@H](n2cnc3c(=S)nc[nH]c32)[C@H](O)[C@@H]1O,4.82%,–
NC(=O)CC[C@@H]1NC(=O)[C@H](Cc2ccccc2)NC(=O)[C@H](Cc2ccc(O)cc2)NC(=O)CCSSC[C@@H](C(=O)N2CCC[C@H]2C(=O)N[C@@H](CCCN=C(N)N)C(=O)NCC(N)=O)NC(=O)[C@H](CC(N)=O)NC1=O,4.89%,–
Oc1ccc(Cl)c2cccnc12,24.8%,–
C[C@H](CCC(=O)O)[C@H]1CC[C@H]2[C@@H]3C(=O)C[C@@H]4CC(=O)CC[C@]4(C)[C@H]3CC(=O)[C@]12C,15.5%,–
COc1cccc(OC)c1C(=O)N[C@@H]1C(=O)N2[C@@H]1SC(C)(C)[C@@H]2C(=O)O,-3.09%,–
COc1ccc(OC)c(C(O)CNC(=O)CN)c1 (stereo unspecified),1.56% [at 20.6 µM],–
C[C@]12C=CC(=O)C=C1[C@@H](F)C[C@@H]1[C@@H]2[C@@H](O)C[C@@]2(C)[C@H]1CC[C@]2(O)C(=O)CO,4.7%,–
C=C1C[C@H]2[C@@H]3C=C(C)C4=CC(=O)CC[C@]4(C)[C@H]3CC[C@]2(C)[C@@]1(OC(C)=O)C(C)=O,4.08%,–
COc1cc(/C=C/C(=O)O[C@H]2CC[C@]34C[C@]35CC[C@]3(C)[C@@H]([C@H](C)CCC=C(C)C)CC[C@@]3(C)[C@@H]5CC[C@H]4C2(C)C)ccc1O,6.22%,–
C[C@]12CCC(=O)C=C1[C@@H]1C[C@@H]1[C@H]1[C@@H]3[C@@H]4C[C@@H]4[C@@]4(CCC(=O)O4)[C@@]3(C)CC[C@@H]12,-1.76%,–
CC(=O)Nc1c(I)cc(I)c(C(=O)O)c1I,3.82%,–
C#C[C@]1(O)CC[C@H]2[C@@H]3CCc4cc(OC5CCCC5)ccc4[C@H]3CC[C@@]21C,-7.7%,–
CC1(C)O[C@@H]2C[C@H]3[C@@H]4C[C@H](F)C5=CC(=O)CC[C@]5(C)[C@H]4[C@@H](O)C[C@]3(C)[C@]2(C(=O)CO)O1,-7.69% [at 20.6 µM],–
O=C1OC2(c3ccc(O)cc3Oc3cc(O)ccc32)c2ccccc21,–,0.631 µM (active)
CN(C/C=C/c1ccccc1)Cc1cccc2ccccc12,–,10 µM (active)
CC(=O)N/N=C/c1ccc([N+](=O)[O-])o1,-11.1%,–
C/C=C/c1ccc(OC)cc1,-8.76%,–
CCCSS/C(CCO)=C(\C)N(C=O)Cc1cnc(C)nc1N,–,11.2 µM (active)

# Target: Luciferin 4-monooxygenase (Photinus pyralis) (UniProt P08659)
# Sequence (P08659 whole entry, looked up): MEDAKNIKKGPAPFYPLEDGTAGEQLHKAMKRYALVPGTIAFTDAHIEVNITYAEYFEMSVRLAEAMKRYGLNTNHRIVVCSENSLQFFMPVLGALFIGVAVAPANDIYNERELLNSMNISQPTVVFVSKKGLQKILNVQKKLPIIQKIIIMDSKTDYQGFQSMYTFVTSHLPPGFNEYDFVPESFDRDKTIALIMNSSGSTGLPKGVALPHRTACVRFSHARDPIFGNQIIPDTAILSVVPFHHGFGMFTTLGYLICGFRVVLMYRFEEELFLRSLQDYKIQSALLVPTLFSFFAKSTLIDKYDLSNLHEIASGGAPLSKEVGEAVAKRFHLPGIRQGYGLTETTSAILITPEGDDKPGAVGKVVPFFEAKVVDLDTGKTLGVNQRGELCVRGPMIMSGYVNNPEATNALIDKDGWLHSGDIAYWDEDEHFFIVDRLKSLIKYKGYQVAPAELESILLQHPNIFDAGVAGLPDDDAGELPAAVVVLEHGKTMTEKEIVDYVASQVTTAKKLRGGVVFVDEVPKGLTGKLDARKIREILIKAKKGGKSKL
# Assay: Biochemical firefly luciferase enzyme assay for NPC (AID 624030);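 also: purified P. pyralis luciferase at 10 nM with luciferin and ATP substrate; 0% = DMSO and -100% = full luciferase inhibition by PTC124 control; nearly all actives have a fitted effect of over 70% in size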
# Conditions: purified P. pyralis luciferase, luminescence, 5 min; series mostly up to 58.6 µM; activity change, negative = inhibition: at the top concentration
# How it was run: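 Counter-screen for direct inhibition of the luciferase enzyme by approved-drug library compounds, run at 10 nM enzyme in 50 mM Tris acetate (final). Luminescence was read within 5 min of enzyme-buffer addition and normalized to PTC124 versus DMSO (0%).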
row,SMILES,"activity change, negative = inhibition [%]"
1,CC1=C(C(=O)OC(C)C)C(c2cccc([N+](=O)[O-])c2)C(C(=O)OC2CN(C(c3ccccc3)c3ccccc3)C2)=C(N)N1 (stereo unspecified),0.0422
2,N[C@H](Cc1c[nH]c2ccccc12)C(=O)O,-22.8
3,CCCCCCCCCCOCC(O)CN (stereo unspecified),-1.64
4,Cc1cc(N)c2cc(NC(=O)Nc3ccc4nc(C)cc(N)c4c3)ccc2n1,9.68
5,CCOC(=O)OC(C)OC1=C(C(=O)Nc2ccccn2)N(C)S(=O)(=O)c2ccccc21 (stereo unspecified),-1.55
6,C=C(CC)C(=O)c1ccc(OCC(=O)O)c(Cl)c1Cl,-22
7,Oc1ccc(Cl)c2cccnc12,20.5
8,C[C@]12C=CC(=O)C=C1[C@@H](F)C[C@@H]1[C@@H]2[C@@H](O)C[C@@]2(C)[C@H]1CC[C@]2(O)C(=O)CO,1.58
9,CC(=O)Nc1c(I)cc(I)c(C(=O)O)c1I,-2.41
10,C#C[C@]1(O)CC[C@H]2[C@@H]3CCc4cc(OC5CCCC5)ccc4[C@H]3CC[C@@]21C,-5.17
11,O=C1OC2(c3ccc(O)cc3Oc3cc(O)ccc32)c2ccccc21,-5.09
12,CC(=O)N/N=C/c1ccc([N+](=O)[O-])o1,-8.6
